# Experimental data taken from PubChem BioAssay.
# Calls of active or inactive are those of the source. Unless noted, the rule behind the calls is not given here.
# What was measured:
# [1] = A549 cell viability effects, profiling panel, calcein-AM fluorescence, 48 h, basal (AID 1162); settings: higher = more signal; note: test concentration not given here
# [2] = adipocyte viability effects, profiling panel, cell-based, 3T3-L1 adipocytes, calcein-AM fluorescence, 48 h, basal (AID 1163); settings: 3T3-L1 adipocytes viability, higher = more signal; note: test concentration not given here
# [3] = HepG2 cell viability effects, profiling panel, calcein-AM fluorescence, 48 h, basal (AID 1164); settings: higher = more signal; note: test concentration not given here
# [4] = MM1S cell viability effects, profiling panel, calcein-AM fluorescence, 48 h, basal (AID 1165); settings: higher = more signal;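 note: viability of MM1S multiple myeloma cells under basal unstimulated conditions; test concentration not given here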
# [5] = basal RPMI8226 viability, no added stimulus, profiling panel, cell-based, calcein-AM fluorescence, 48 h, PK04 Diversity Set (AID 1166); settings: RPMI8226 myeloma viability, higher = more signal;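 note: cells grown under basal conditions without added stimulus; test concentration not given here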
# [6] = basal HepG2 mitochondrial membrane potential changes, profiling panel, cell-based, JC-1 fluorescence, 24 h, 100 nL compound (AID 1167); settings: higher = more signal; note: test concentration not given here
# [7] = basal 3T3-L1 adipocyte mitochondrial potential changes, profiling panel, cell-based, JC-1 fluorescence, 3T3-L1 adipocytes, 24 h, 100 nL compound (AID 1168); settings: JC-1 mitochondrial fluorescence, higher = more signal, called active from +8 up or from −8 down; note: test concentration not given here
# [8] = basal RPMI8226 mitochondrial membrane potential changes, profiling panel, cell-based, JC-1 fluorescence, 24 h, 100 nL compound (AID 1169); settings: RPMI8226 myeloma, JC-1 mitochondrial potential fluorescence, higher = more signal; note: test concentration not given here
# [9] = basal MM1S mitochondrial membrane potential changes, profiling panel, cell-based, JC-1 fluorescence, 24 h, 100 nL compound (AID 1170); settings: higher = more signal; note: test concentration not given here
# [10] = A549 lung cancer cell viability effects, profiling panel, resazurin fluorescence, 24 h, PK04 Diversity Set (AID 1171); settings: higher = more signal, called active from +8 up or from −8 down; note: test concentration not given here
# [11] = HepG2 liver cancer cell viability effects, profiling panel, resazurin fluorescence, 24 h, PK04 Diversity Set (AID 1172); settings: higher = more signal; note: test concentration not given here
# [12] = basal S. cerevisiae growth modulation, no modifier, primary screen, OD600, strain BY4716, 24 h, basal condition (AID 1173); settings: OD600, 24 h, higher = more signal, called active from +8 up or from −8 down
# [13] = MM1S myeloma cell viability, profiling panel, resazurin fluorescence, basal, 24 h, PK04 Diversity Set (AID 1174); settings: higher = more signal, called active from +8 up or from −8 down;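 note: MM1S multiple myeloma cell line; test concentration not given here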
# [14] = molecular target: Dihydroorotate dehydrogenase (quinone), mitochondrial (Plasmodium falciparum (isolate 3D7)) (UniProt Q08210); experiment: PfDHODH enzyme inhibitors, primary screen, biochemical, C-terminal His tag, absorbance 600 nm (AID 1175); settings: DCIP absorbance 600 nm, higher = more signal, called active from +8 up or from −8 down;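 note: recombinant parasite enzyme with a five histidine tag at its C terminus; test concentration not given here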
# [15] = P. aeruginosa biofilm formation inhibitors, primary screen, strain PAO1, LB-PBS medium, absorbance 600 nm (AID 1176); note: test concentration not given here; settings: P. aeruginosa PAO1 growth/biofilm, A600, 12 h; higher = more signal
# [16] = S. cerevisiae RM11-1a growth modifiers, primary screen, strain RM11-1a, OD600, basal, 24 h (AID 1177); settings: OD600, 24 h, higher = more signal, called active from +8 up or from −8 down;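 note: cultures grown under basal conditions with no added stressor; test concentration not given here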
# [17] = E. coli acrAB mutant growth effects, primary screen, E. coli filamentation inducers, strain DRC39, OD650, 24 h (AID 1178); settings: higher = more signal, called active from +8 up or from −8 down;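 note: growth measured as culture turbidity by optical density at 650 nm; test concentration not given here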
# [18] = E. coli acrAB mutant growth effects, primary screen, E. coli filamentation inducers, strain DRC39, OD650, 48 h (AID 1179);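 note: screen aims at cell division blockers that make cells filament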; settings: E. coli DRC39 delta-acrAB growth, higher = more signal, called active from +8 up or from −8 down
# [19] = RPMI8226 myeloma cell viability, profiling panel, resazurin fluorescence, basal, 24 h, PK04 Diversity Set (AID 1180); settings: higher = more signal;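 note: RPMI8826 multiple myeloma cell line at 5000 cells per well; test concentration not given here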
# [20] = molecular target: E3 ubiquitin-protein ligase XIAP (Homo sapiens) (UniProt P98170); experiment: XIAP binders, primary screen, biophysical, small-molecule microarray, fluorescence 635 nm (AID 1181); settings: small-molecule microarray binding, higher = more signal;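 note: score merges 667 nm emission and signal to noise over triplicate slides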
# Chain of E3 ubiquitin-protein ligase XIAP (Homo sapiens) (P98170 whole entry, looked up): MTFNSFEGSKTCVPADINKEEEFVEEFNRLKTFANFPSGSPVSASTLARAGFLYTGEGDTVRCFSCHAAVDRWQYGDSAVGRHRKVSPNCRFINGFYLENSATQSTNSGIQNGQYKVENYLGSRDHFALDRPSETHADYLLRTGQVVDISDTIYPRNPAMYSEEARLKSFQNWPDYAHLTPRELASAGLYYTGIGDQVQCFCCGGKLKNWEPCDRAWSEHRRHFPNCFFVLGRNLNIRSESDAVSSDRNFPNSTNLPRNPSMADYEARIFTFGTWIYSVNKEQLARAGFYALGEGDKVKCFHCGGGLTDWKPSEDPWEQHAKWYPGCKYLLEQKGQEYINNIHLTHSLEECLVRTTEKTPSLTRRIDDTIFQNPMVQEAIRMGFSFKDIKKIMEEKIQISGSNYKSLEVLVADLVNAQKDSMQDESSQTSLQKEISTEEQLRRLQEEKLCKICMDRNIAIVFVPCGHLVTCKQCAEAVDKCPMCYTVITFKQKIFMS
# Chain of Dihydroorotate dehydrogenase (quinone), mitochondrial (Plasmodium falciparum (isolate 3D7)) (Q08210 whole entry, looked up): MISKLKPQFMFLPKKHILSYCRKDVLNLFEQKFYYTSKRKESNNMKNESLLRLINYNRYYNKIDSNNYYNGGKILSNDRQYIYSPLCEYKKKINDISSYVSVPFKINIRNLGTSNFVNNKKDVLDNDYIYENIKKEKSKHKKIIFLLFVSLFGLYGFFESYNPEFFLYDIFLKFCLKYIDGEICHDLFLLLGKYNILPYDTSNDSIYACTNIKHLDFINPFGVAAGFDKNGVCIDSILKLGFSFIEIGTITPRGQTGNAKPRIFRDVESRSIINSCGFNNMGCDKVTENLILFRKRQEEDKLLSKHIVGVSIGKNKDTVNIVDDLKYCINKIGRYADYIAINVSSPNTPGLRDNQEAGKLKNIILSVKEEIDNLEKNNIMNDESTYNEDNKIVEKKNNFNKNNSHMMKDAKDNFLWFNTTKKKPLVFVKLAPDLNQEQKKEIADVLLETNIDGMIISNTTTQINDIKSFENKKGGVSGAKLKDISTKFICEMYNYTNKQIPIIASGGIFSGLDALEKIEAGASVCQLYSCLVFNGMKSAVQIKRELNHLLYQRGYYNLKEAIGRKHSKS
Structure (SMILES),z-score [1],z-score [2],z-score [3],z-score [4],z-score [5],z-score [6],z-score [7],z-score [8],z-score [9],z-score [10],z-score [11],z-score [12],z-score [13],composite z-score [14],z-score [15],z-score [16],z-score [17],z-score [18],z-score [19],composite z-score [20]
CC(C)NC(=O)[C@@H]1c2ccccc2C(=O)N(C2CCCCC2)[C@H]1c1ccc(CO)cc1,0.699,-0.209,0.581,-0.594,-2.04,1.54,-0.656 (inactive),-0.811,0.103,1.08 (inactive),-0.208,-0.63 (inactive),-0.569 (inactive),-0.131 (inactive),0.36 (inactive),0.052 (inactive),0.126 (inactive),-0.0549 (inactive),-0.374,0.0124
COC(=O)c1c2oc(c1C(=O)OC)C(=O)N[C@H](Cc1ccccc1)Cn1nncc1C1(CCCCC1)NC(=O)N[C@H](CO)CC2,0.876,0.0786,0.8,-1.1,0.358,3.8,-0.413 (inactive),-0.65,-0.936,0.286 (inactive),1.09,0.916 (inactive),2.4 (inactive),0.112 (inactive),1.27 (inactive),0.416 (inactive),0.157 (inactive),0.402 (inactive),2.19,0.0859
Cc1ccc(S(=O)(=O)N2CC(C(=O)O)=CCC2c2ccccc2)cc1 (stereo not given),-0.901,0.324,-0.772,-0.249,-1.19,-0.644,-2.04 (inactive),-0.25,1.53,-0.717 (inactive),-1.31,0.558 (inactive),-2.27 (inactive),0.154 (inactive),0.12 (inactive),0.437 (inactive),-1.28 (inactive),-1.15 (inactive),-0.931,0.155
O=C1O[C@H](c2ccccc2)[C@H](c2ccccc2)N2[C@H]1[C@@H](C(=O)Nc1nc3ccccc3s1)[C@]1(C(=O)Nc3ccc(C#CC4=CCCCC4)cc31)[C@H]2c1ccc(OCCO)cc1,-0.641,1.07,-0.819,-1.69,-1.7,-3.34,0.256 (inactive),-1.07,-1.8,0.18 (inactive),0.281,1.63 (inactive),-0.543 (inactive),-3.03 (inactive),3.01 (inactive),1.46 (inactive),-0.154 (inactive),-0.686 (inactive),-0.496,-0.24
C=C[C@H](OC)[C@@H](OC(=O)Nc1ccc(SC)cc1)c1ccc(OCCO)cc1,-0.13,0.559,0.0758,-0.164,0.609,-2.55,0.734 (inactive),-0.0748,-0.887,-0.139 (inactive),-0.237,-1.95 (inactive),-0.895 (inactive),-1.02 (inactive),0.662 (inactive),0.39 (inactive),0.0364 (inactive),0.0255 (inactive),-0.204,-0.0559
O=C1O[C@@H](c2ccccc2)[C@@H](c2ccccc2)N2[C@@H](c3ccc(O)cc3)[C@]3(C(=O)Nc4ccccc43)[C@@H](C(=O)NC[C@H](O)c3ccccc3)[C@H]12,0.0061,0.874,-0.121,-0.0487,-1.08,-1.5,-0.377 (inactive),-0.774,0.32,0.314 (inactive),1.42,-0.882 (inactive),0.616 (inactive),0.609 (inactive),-0.489 (inactive),0.0813 (inactive),0.389 (inactive),-0.163 (inactive),-0.273,0.272
O=C(NCCN1CCOCC1)[C@@H]1c2ccccc2C(=O)N(Cc2cc(F)cc(C(F)(F)F)c2)[C@H]1c1ccc(CO)cc1,1.22,0.767,1.2,0.34,-0.671,1.97,0.13 (inactive),0.738,-0.119,0.935 (inactive),-0.375,-0.191 (inactive),0.362 (inactive),-0.517 (inactive),-0.0807 (inactive),-0.64 (inactive),0.552 (inactive),-0.232 (inactive),0.419,0.0451
C=CC[C@@]1(C(=O)NCc2ccccc2)N=C(c2ccc(OCCCO)cc2)O[C@@H]1c1ccccc1CN=[N+]=[N-],-0.651,0.115,-1.09,-1.84,-3,-0.675,-1.85 (inactive),-0.979,-0.975,-1.23 (inactive),-0.46,1.36 (inactive),-1.89 (inactive),1.63 (inactive),1.1 (inactive),2.33 (inactive),0.537 (inactive),-0.793 (inactive),-1.45,0.404
CN(C)CCCC[C@@H]1NC(=O)[C@@H]2C[C@H](C(=O)NCCCCCN)[C@H](c3ccc(O)cc3)N2C1=O,0.635,0.177,-0.0772,0.189,-0.115,1.25,0.665 (inactive),-0.286,-0.592,-0.475 (inactive),-0.24,-0.235 (inactive),-0.507 (inactive),-1.33 (inactive),-0.0491 (inactive),-0.361 (inactive),0.591 (inactive),1.09 (inactive),-0.948,-0.134
